Data on seven compounds can be found in PubChem BioAssay (Tox21).

Where “and” joins values, the source holds several entries; their conditions need not be identical. Identical values can stand only once. Inconclusive results are not listed. The source holds several records for some structures; these can differ, active in one and inactive in another. Calls of active or inactive are those of the source. Unless noted, calls come from the whole dose curve; as a rule, active = well fitted curve in the direction sought with a large enough effect in the repeat runs; inconclusive = weak or mixed curves; inactive = no such curve, though single readings can be large; an effect the other way counts as inactive or inconclusive.

Experiment [1] has as its target Thyrotropin receptor (Homo sapiens) (UniProt P16473). The experiment can be described thus: qHTS assay to identify small molecule agonists of the thyroid stimulating hormone receptor (TSHR) signaling pathway (AID 1224843; calls by dose curve; note: nearly all actives have a fitted effect of over 45% in size). In short, it runs like this: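 Using 15 concentrations per compound in triplicate, cAMP production was monitored in TSHR-HEK293 cells after 30 min compound incubation at RT; HTRF reagents followed, with fluorescence intensity recorded after 1 h.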
(In general: In qHTS, concentration-response curves come from the screen itself.)

A short description of experiment [2]: qHTS assay to identify small molecule agonists of the hypoxia (HIF-1) signaling pathway - cell viability counter screen (AID 1224844; calls by dose curve; note: nearly all actives have a fitted effect of over 50% in size). In short, it runs like this: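 Viability counter screen: HRE-bla ME-180 cells plated 5 hrs before compound addition, treated 17 hrs at 37C and 5% CO2, then CellTiter-Glo added after the FRET reporter read; luminescence after 30 min.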

Experiment [3] can be described thus: qHTS assay to identify small molecule agonists of H2AX (AID 1224845; active = well fitted activation curve with a large enough effect in the signal ratio in the repeat runs, not every such curve was filed as active; the % refers to the signal ratio). In short, it runs like this:
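Wild-type CHO-K1 cells plated overnight, then exposed 3 hr at 37C to compounds at 15 concentrations (0.76% DMSO). Lysed, then HTRF anti-pH2AX(S139)-cryptate/anti-H2AX-d2 detection after 24 hr at room temperature; emissions 665 and 620 nm.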

A short description of experiment [4]: qHTS assay to identify small molecule agonists of H2AX - cell viability counter screen (AID 1224847; calls by dose curve; note: top concentration of the series differs between compounds; nearly all actives have a fitted effect of over 30% in size). In short, it runs like this: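 CHO-K1 cells plated overnight at 37C, then exposed 3 h at 37C to compounds at 15 concentrations (0.76% DMSO final). Viability by CellTiter-Glo luminescence after 30 min at room temperature.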
Experiment [5] can be described thus: qHTS RealTime-Glo MT Cell Viability Assay in HepG2 cells - 24 hour (AID 1224867). Note: nearly all actives have a fitted effect of over 50% in size. In short, it runs like this: (§1)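 Cell number in HepG2 cultures estimated from NanoLuc luminescence generated by metabolic reduction of a prosubstrate by living cells. The homogeneous, nonlytic format allowed repeated reads at 0, 8, 16, 24, 32 and 40 h of compound exposure.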
Experiment [6] in a line: qHTS RealTime-Glo MT Cell Viability Assay in HEK293 cells - 32 hour (AID 1224868). Note: nearly all actives have a fitted effect of over 50% in size. Note: potency is the fitted concentration of half-maximal effect. In short, it runs like this: (§2)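 Homogeneous bioluminescent viability format in HEK293 cells (600 cells/well). Following 5 h at 37 C/5% CO2, 23 nL compound was pintooled; the signal was measured repeatedly during 40 h incubation.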
Experiment [7] in a line: A CellTox Green Cytotoxicity Assay to monitor cytotoxicity in HEK293 cells - 0 hour (AID 1224869). Note: nearly all actives have a fitted effect of over 50% in size. In short, it runs like this:
(§3)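 Dead-cell fluorescence measured kinetically: asymmetric cyanine dye, HEK293, 600 cells/well, 5 h settle, 23 nL cpd/DMSO, 37 C, reads 0–40 h every 8 h.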

Experiment [8] can be described thus: qHTS RealTime-Glo MT Cell Viability Assay in HepG2 cells - 40 hour (AID 1224870). Note: nearly all actives have a fitted effect of over 50% in size. Note: potency is the fitted concentration of half-maximal effect. In short, it runs like this: (§4)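 HepG2 cells mixed with RealTime-Glo MT reagents (NanoLuc plus cell-permeant prosubstrate) were seeded at 600 cells/well, incubated 5 h at 37 C/5% CO2, then pinned with compounds in DMSO; nonlytic luminescence tracked viability during 40 h treatment.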

The nature of experiment [9]: A CellTox Green Cytotoxicity Assay to monitor cytotoxicity in HEK293 cells - 40 hour (AID 1224871). Note: nearly all actives have a fitted effect of over 45% in size. In short, it runs like this: as §3
Experiment [10] in a line: qHTS RealTime-Glo MT Cell Viability Assay in HEK293 cells - 16 hour (AID 1224872). In short, it runs like this:
as §2

Experiment [11] in a line: qHTS RealTime-Glo MT Cell Viability Assay in HepG2 cells - 8 hour (AID 1224873). Note: nearly all actives have a fitted effect of over 55% in size. In short, it runs like this: as §4
Experiment [12] in a line: qHTS RealTime-Glo MT Cell Viability Assay in HEK293 cells - 40 hour (AID 1224874). Note: nearly all actives have a fitted effect of over 50% in size. Note: potency is the fitted concentration of half-maximal effect. The conditions noted are these: RealTime-Glo luminescence; max response: stronger effect = lower value. In short, it runs like this:
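600 HEK293 cells per well, dispensed already mixed with RealTime-Glo MT reagents. Compound dosing came 5 h later. The same wells were read for luminescence at 0, 8, 16, 24, 32 and 40 h of exposure at 37 C.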

A short description of experiment [13]: A CellTox Green Cytotoxicity Assay to monitor cytotoxicity in HEK293 cells - 24 hour (AID 1224875). Note: nearly all actives have a fitted effect of over 45% in size. In short, it runs like this: as §3
Experiment [14] is described as follows: A CellTox Green Cytotoxicity Assay to monitor cytotoxicity in HepG2 cells - 16 hour (AID 1224876). Note: nearly all actives have a fitted effect of over 45% in size. In short, it runs like this: (§5)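 First, HepG2 cells (600/well) mixed with reagent were plated; second, after 5 h at 37 C they received compounds via pintool; third, fluorescence was measured at 0 h through 40 h at 8 h intervals.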
Experiment [15] in a line: qHTS RealTime-Glo MT Cell Viability Assay in HepG2 cells - 32 hour (AID 1224877). Note: nearly all actives have a fitted effect of over 55% in size. In short, it runs like this:
as §1

Experiment [16] in a line: A CellTox Green Cytotoxicity Assay to monitor cytotoxicity in HepG2 cells - 24 hour (AID 1224878). Note: nearly all actives have a fitted effect of over 45% in size. In short, it runs like this:
as §5

Experiment [17] in a line: A CellTox Green Cytotoxicity Assay to monitor cytotoxicity in HepG2 cells - 40 hour (AID 1224879). Note: nearly all actives have a fitted effect of over 40% in size. Note: potency is the fitted concentration of half-maximal effect. In short, it runs like this: as §5
Experiment [18] is described as follows: qHTS assay to identify small molecule agonists of the hypoxia (HIF-1) signaling pathway (AID 1224846; active = well fitted activation curve with a large enough effect in the signal ratio in the repeat runs, not every such curve was filed as active; the % refers to the signal ratio). In short, it runs like this: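 Agonist mode reporter screen. ME-180 cells stably expressing bla under HRE control received test compounds in DMSO for 17 hrs (37C, 5% CO2), and beta-lactamase activity was then detected with the CCF4-AM FRET substrate.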
Experiment [19] is described as follows: qHTS assay to identify small molecule antagonists of the estrogen related receptor (ERR) signaling pathway from Tox21 library (AID 1224848). Note: nearly all actives have a fitted effect of over 50% in size. In short, it runs like this:
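Tox21 10K compounds in DMSO tested for ERR pathway antagonism in NTP's ERR cell line; 18 h, 37 C exposure; ONE-Glo luminescence.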

Experiment [20] can be described thus: qHTS assay to identify small molecule agonists of the estrogen related receptor (ERR) signaling pathway from Tox21 library (AID 1224849; calls by dose curve; note: nearly all actives have a fitted effect of over 15% in size). The conditions noted are these: ERR reporter cell line, ONE-Glo luciferase, 18 h. In short, it runs like this: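 Quantitative HTS in agonist format: NTP ERR cell line, compounds transferred in DMSO after 6 h plating, 18 h incubation at 37 C, ONE-Glo luminescence endpoint.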
% is set by controls: 0 for no effect and ±100 for the full control effect.

Sequence of Thyrotropin receptor (Homo sapiens) (P16473 whole entry, looked up): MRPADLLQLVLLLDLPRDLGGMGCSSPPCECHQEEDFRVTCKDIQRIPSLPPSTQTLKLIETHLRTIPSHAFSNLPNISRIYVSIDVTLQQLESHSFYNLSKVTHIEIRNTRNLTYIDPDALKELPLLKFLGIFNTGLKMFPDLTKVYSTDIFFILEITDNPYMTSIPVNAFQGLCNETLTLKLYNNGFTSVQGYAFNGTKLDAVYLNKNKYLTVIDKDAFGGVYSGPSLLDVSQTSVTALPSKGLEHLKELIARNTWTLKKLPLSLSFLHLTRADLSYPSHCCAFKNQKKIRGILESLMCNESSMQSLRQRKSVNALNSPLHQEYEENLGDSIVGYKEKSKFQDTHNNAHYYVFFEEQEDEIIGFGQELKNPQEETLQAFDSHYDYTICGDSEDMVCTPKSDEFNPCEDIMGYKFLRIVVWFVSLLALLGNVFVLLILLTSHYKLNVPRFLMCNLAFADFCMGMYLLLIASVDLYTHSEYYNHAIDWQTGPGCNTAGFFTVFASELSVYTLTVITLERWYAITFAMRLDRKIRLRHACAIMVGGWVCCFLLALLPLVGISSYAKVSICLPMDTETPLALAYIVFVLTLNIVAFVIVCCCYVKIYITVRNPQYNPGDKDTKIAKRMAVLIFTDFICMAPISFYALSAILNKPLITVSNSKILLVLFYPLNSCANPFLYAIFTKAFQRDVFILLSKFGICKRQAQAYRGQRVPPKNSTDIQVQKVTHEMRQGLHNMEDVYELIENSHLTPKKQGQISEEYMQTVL

Turning to `CCC1(c2ccccc2)C(=O)NCNC1=O`, the compound was called inactive in experiment [1], in experiment [3], in [4], in experiment [7] and in [11]. For the same compound, the Potency entry in experiment [2], in [5], in experiment [6], in [8], in experiment [9] and in experiment [10] was “inactive” throughout. For the same compound, the Potency result in experiment [13], in [14], in [15], in [16] and in [17] was “inactive” in each case. In addition, the max response in [12] was -6.46% (inactive) and 0.966% (inactive) and 0.298% (inactive).
With `Nc1ccc(S(=O)(=O)c2ccc(N)cc2)cc1`, the call in experiment [1], in experiment [3], in [4], in [7] and in [11] was inactive. The Potency entry in experiment [2], in experiment [5], in experiment [6], in [8], in [9] and in experiment [10] was “inactive” each time. In addition, the Potency entry in experiment [13], in [14], in [15], in [16] and in experiment [17] was “inactive” throughout.
`Cc1cc(=O)[nH]c(=S)[nH]1`: the compound was called inactive in experiment [1], in experiment [3], in experiment [18], in [4], in [7] and in experiment [11]. The Potency entry in [2], in [5], in experiment [6], in experiment [8], in [10] and in [13] was “inactive” in each case. In addition, the Potency entry in experiment [14], in experiment [15], in [16] and in experiment [17] was “inactive” in each case.
For `Cc1ccc(C)c(OCCCC(C)(C)C(=O)O)c1`, the compound was classed as inactive in [1], in experiment [3], in experiment [4], in [7] and in [11]. In addition, the Potency entry in experiment [2], in [5], in [6], in experiment [8], in experiment [10] and in [13] was “inactive” each time. Besides, the Potency entry in experiment [14], in experiment [15], in experiment [16] and in [17] was “inactive” in each case.
As to `CNC[C@H](O)c1cccc(O)c1`, the Potency result in experiment [2], in experiment [19], in experiment [5], in experiment [6], in [8] and in experiment [9] was “inactive” throughout. In addition, the Potency result in experiment [10], in [13], in experiment [14], in [15], in experiment [16] and in experiment [17] was “inactive” throughout. Also, the compound was classed as inactive in experiment [3], in experiment [18], in [4], in [7] and in [11]. In addition, the activity change, positive = activation in experiment [20] (at 42.5 µM (top of the series)) is 5.4% (inactive); in [20] (at 92.4 µM (top of the series)), -1.31% (inactive) and 0.843% (inactive). In addition, the max response in experiment [12] was 8.72% (inactive) and 5.33% (inactive) and 3.68% (inactive).
In the case of `N=C(N)c1ccc(OCCCCCOc2ccc(C(=N)N)cc2)cc1`, the result in [1], in [3], in [18], in experiment [4], in [7] and in experiment [11] was inactive. The Potency result in experiment [2], in [5], in experiment [13], in [14], in experiment [15] and in experiment [16] was “inactive” in each case. Moreover, the Potency is 12.2 µM (active) and 16.6 µM (active) in [6]; 54.7 µM (active) and inactive in experiment [8]; 9.73 µM (active) and 16.6 µM (active) and 21.3 µM (active) in experiment [12]; 48.8 µM (active) and inactive in experiment [17].
For the compound `CC(O)CN(CCN(CC(C)O)CC(C)O)CC(C)O` (stereo unspecified), the outcome in experiment [1], in [3], in experiment [4], in experiment [7] and in experiment [11] was inactive. Besides, the Potency entry in experiment [2], in [5], in [6], in experiment [8], in experiment [10] and in [13] was “inactive” throughout. The Potency entry in experiment [14], in experiment [15], in [16] and in experiment [17] was “inactive” each time. Moreover, the max response in experiment [12] was 2.34% (inactive) and 10.6% (inactive) and -2.16% (inactive).
